Whole data set: some 110,000 compounds, median “z-score” near -0.1, cut for the highest 2% near 2. The entries come from a sample that favours the highest values as a whole. Active and inactive are the calls of the source.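 The calls were made as follows: active = z-score in the third read window above 3 or below -3; inactive = the rest.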
biological target: Metabotropic glutamate receptor 8 (Rattus norvegicus) (UniProt P70579); assay: mGluR8 Gi/Go-coupled signaling modulation – cell-based, rat, thallium flux, HTS, primary screen (AID 488969); settings: HEK293 rat mGluR8, GIRK (G protein-gated inwardly rectifying potassium channel) thallium flux, FluoZin2; at 10 µM; stronger effect = higher value; submaximal glutamate (EC20) added with thallium
Sequence (P70579 whole entry, looked up): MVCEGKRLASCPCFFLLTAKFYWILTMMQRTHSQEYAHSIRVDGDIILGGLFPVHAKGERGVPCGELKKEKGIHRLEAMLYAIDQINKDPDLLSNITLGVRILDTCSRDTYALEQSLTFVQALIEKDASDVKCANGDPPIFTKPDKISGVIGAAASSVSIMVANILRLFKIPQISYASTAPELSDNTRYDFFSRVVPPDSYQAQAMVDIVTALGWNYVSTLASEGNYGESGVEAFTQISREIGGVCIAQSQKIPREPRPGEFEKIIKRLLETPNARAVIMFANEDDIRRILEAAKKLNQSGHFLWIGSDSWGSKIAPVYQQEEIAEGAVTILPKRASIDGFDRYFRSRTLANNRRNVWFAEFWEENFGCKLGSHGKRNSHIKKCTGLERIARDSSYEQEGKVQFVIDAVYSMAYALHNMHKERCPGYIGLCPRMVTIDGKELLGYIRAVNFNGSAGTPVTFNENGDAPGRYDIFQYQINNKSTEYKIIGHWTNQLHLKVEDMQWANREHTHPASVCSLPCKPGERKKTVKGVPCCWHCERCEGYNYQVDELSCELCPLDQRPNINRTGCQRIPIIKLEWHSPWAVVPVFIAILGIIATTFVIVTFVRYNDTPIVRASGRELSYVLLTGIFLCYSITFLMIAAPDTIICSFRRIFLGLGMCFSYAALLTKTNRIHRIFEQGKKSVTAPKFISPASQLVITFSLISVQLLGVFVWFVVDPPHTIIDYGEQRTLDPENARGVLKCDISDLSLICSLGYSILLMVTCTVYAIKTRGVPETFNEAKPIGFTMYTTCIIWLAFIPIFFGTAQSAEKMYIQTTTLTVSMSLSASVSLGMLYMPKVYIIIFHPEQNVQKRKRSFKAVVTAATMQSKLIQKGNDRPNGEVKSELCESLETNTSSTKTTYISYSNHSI

Compound	z-score
CC(C)C(=O)NC(=S)N(Cc1ccccc1)Cc1ccccc1	9.57 (active)
Cc1ccc(Cl)c(OCC(=O)Nc2sc(C)c(C)c2C#N)c1	0.877
COc1cccc(N(CC(=O)N/N=C(\C)c2cccs2)S(C)(=O)=O)c1	-0.154
COc1ccc(/C=N/n2c(=S)n(C)c3ccccc32)cc1OC	0.103
COc1cc(/C=N/NC(=O)C(Cc2c[nH]c3ccccc23)NC(=O)OCc2ccccc2)cc([N+](=O)[O-])c1O (configuration not stated)	-0.505
CCn1c(-c2cc(-c3cccc(OC)c3)nc3ccccc23)n[nH]c1=S	1.92
CCS(=O)CCSC(=N)N (configuration not stated)	-0.0992
CN(C)C(=O)CN(c1ccc(F)c(Cl)c1)S(C)(=O)=O	0.00105
Cc1cc(NC(=O)COC(=O)c2cccc(OCc3ccccc3)c2)no1	0.388
CC1CC(Nc2cccc(O)c2)=CC(=O)O1 (configuration not stated)	-0.0768
O=C(NCC(=O)N(Cc1cccs1)C(C(=O)NC1CCCCC1)c1ccco1)c1cccs1 (configuration not stated)	-0.518
COc1ccc(N/C(C)=C2/C(=O)C(=O)N(CCO)C2c2ccc([N+](=O)[O-])cc2)cc1 (configuration not stated)	-0.701
Cc1cc(-c2n[nH]c(=S)n2/N=C/c2ccc(Br)s2)n[nH]1	4.55 (active)
COc1ccc(C)cc1NC(=O)Nc1ccccc1	11.5 (active)
N#C/C(=C\c1ccc(N2CCCC2)c([N+](=O)[O-])c1)c1nc2ccccc2[nH]1	0.221
S=C(NCc1cccs1)Nc1cccc(Cl)c1	4.52 (active)
CC(C)N=c1scc(-c2cccs2)n1/N=C/c1ccc(O)c(O)c1O	4.07 (active)
CC(=O)Oc1ccc(N(C(C)=O)S(=O)(=O)c2cccs2)c2ccccc12	4.9 (active)
CNc1nc(CCN2C(=O)c3ccccc3C2=O)cs1	-0.0681
Cc1ccc(Nc2n[nH]c(C)c2[N+](=O)[O-])cc1C	2.51
O=C(Nc1cc(C(F)(F)F)ccc1N1CCOCC1)c1cccs1	1.15
O=C(Nc1ccc2c(c1)OCCO2)C1CCC1	0.045
CC1(C)Cc2c(sc3[nH]c(=S)n(Cc4ccco4)c(=O)c23)CO1	8.31 (active)
CCn1cc(C2=NC(C)CO2)c2ccccc21 (configuration not stated)	-0.418
CN(C)C(=O)C(=O)c1c(-c2ccccc2)cc2ccccn12	-0.294

Compound	z-score
Cc1ccc(S(=O)(=O)N2CCOCC2)cc1NC(=O)COC(=O)CSc1ccc(Br)cc1C	-0.132
S=C(N/N=C/c1ccc(Cl)cc1)N1CCOCC1	11.9 (active)
C=CCNC(=S)NNC(=O)c1cccc(Br)c1	-0.0521
COc1ccc(-c2nc(C#N)c(N3CCC(C(N)=O)CC3)o2)cc1	-0.0894
CCCCOc1ccc(C(=O)N2CCC(C)CC2)cc1	-0.401
COc1ccc(C(=O)COc2ccc(NC(C)=O)cc2)cc1	-0.0378
CCOc1ccc(NC(=O)Nc2cccs2)cc1	2.37
CS(=O)(=O)Nc1ccccc1Oc1ccccc1	0.607
CCCC(=O)NC(NC(=S)Nc1c(C)n(C)n(-c2ccccc2)c1=O)C(Cl)(Cl)Cl (configuration not stated)	-0.165
CON(c1nc(Cl)nc(N(C)C)n1)S(=O)(=O)c1ccccc1Cl	2.79
O=C(CCc1ccccc1)NNC(=O)c1ccc(NC(=O)c2ccccc2)cc1	0.0748
Cc1ccc(OCC(=O)N/N=C/c2cn(Cc3ccccc3)c3ccccc23)cc1	-0.188
COc1ccc(-c2cc(CNC(=O)CCl)on2)cc1	-0.113
Cc1csc(NC(=O)CSc2nnc(CCNC(=O)c3cccs3)n2C)n1	-0.0983
Cc1cc(-c2n[nH]c(=S)n2CC(C)C)cs1	-0.405
CCc1ccc(C2C(C#N)=C(N)C(C#N)(C#N)C3=CCC(C(C)(C)C)CC32)cc1 (configuration not stated)	-0.0406
CC(C)(C)S(=O)(=O)c1ccc(S(=O)(=O)C(C)(C)C)s1	2.32
O=C(N1CCCCC1)N1CCN(C(=O)N(c2ccccc2)c2ccccc2)CC1	3.16 (active)
COC(=O)COc1ccc(Cl)cc1C1Nc2ccccc2C(=O)N1c1ccc(OC)cc1 (configuration not stated)	-0.642
c1ccc(OCCCN2CCCC2)cc1	0.00842
NNc1nc2c(F)cccc2s1	0.0402
CC(=C/c1ccccc1)/C=N/n1c(-c2ccco2)n[nH]c1=S	2.16
FC(F)(F)c1cccc(NC(=S)NCc2ccccc2)c1	5.63 (active)
CCN(c1c(C)n(C)n(-c2ccccc2)c1=O)S(C)(=O)=O	0.17
O=C(O)c1ccc(NC(=S)NC(NC(=O)c2ccco2)C(Cl)(Cl)Cl)cc1 (configuration not stated)	-0.0488

Compound	z-score
Cc1nc2ccc(S(=O)(=O)NCC(=O)N3CCCCC3)cc2s1	-0.09
N/C(=N\c1nc2c(c(=O)[nH]1)CCC2)Nc1ccccc1	0.214
O=C(Nc1ccc2c3c(cccc13)CC2)c1ccco1	0.0277
CCCn1nc([N+](=O)[O-])c(C(C#N)c2nc3ccccc3s2)c(Cl)c1=O (configuration not stated)	-2.49
Cc1cc(Nc2ccc3c(c2)OCCO3)c2ccccc2n1	0.143
CCN(CC)C(=O)C(=O)N/N=C/c1ccc(Br)cc1	0.0116
COC(=O)c1ccc(NC(=S)NC(=O)c2c(Cl)cnn2C)cc1	10.1 (active)
O=C(c1cccc(F)c1)N1CCc2ccccc21	-0.134
Cc1ccccc1NC(=O)N(CCc1nc2ccccc2[nH]1)Cc1ccccc1	-0.292
O=C(COc1ccccc1)Nc1ccc([N+](=O)[O-])cc1	0.423
CCOc1cc([C@H]2[C@@H]3CCCC[C@]3(O)CCN2CC(=O)NCc2ccco2)ccc1O	-0.351
COc1cc(/C=C2/SC(N)=NC2=O)ccc1Oc1ccc([N+](=O)[O-])cc1[N+](=O)[O-]	-0.644
O=C(CSc1ncnc2ccccc12)N1CCN(c2ccccc2)CC1	-0.0217
COc1ccc(N(CC(=O)Nc2nc3ccc(C)cc3s2)S(=O)(=O)c2c(C)nn(C)c2C)cc1	2.44
Cc1ccc(S(=O)(=O)N2CCCCC2)cc1NC(=O)CSc1ccc2c(c1)OCCO2	-0.361
COc1cc(S(=O)(=O)N2CCOCC2)ccc1NC(=O)COC(=O)CC12CC3CC(CC(C3)C1)C2	0.016
Cn1ccnc1SCC(=O)Nc1ccc2nc(SCC(=O)NC3CC3)sc2c1	-0.00819
Cc1cccc(CSc2ncnc3c2cnn3Cc2ccccc2)c1	-0.46
Cc1ccc(C(=O)Nc2nc(=O)n(C(=O)C3CC3)s2)cc1	-0.185
COc1ccc(C)cc1NC(=O)c1ccccc1NS(=O)(=O)c1cccc2cccnc12	2.02
O=C(CSc1nnc(-c2cccc(Cl)c2)o1)Nc1ccc2c(c1)OCCO2	-0.0175
COc1cnc(-c2ccccc2)nc1Oc1cccc(C)c1C	-0.012
CC(C)CNC(=S)Nc1ccc(Oc2ccccc2)cc1	2.69
Cc1cc2c(nn1)CCc1nonc1-2	0.0142
CC(CN1CCN(C)CC1)OC(=O)c1ccc(Cl)cc1Cl (configuration not stated)	0.335

Compound	z-score
O=C(Nc1nc(-c2ccccn2)cs1)C1CC1	0.0299
CC1(C)C(=O)OC(c2cccn2-c2ccc([N+](=O)[O-])cc2)C(C)(C)C1=O (configuration not stated)	-0.471
CSc1ccccc1NC(=O)CN(c1ccccc1Br)S(C)(=O)=O	2.04
COc1ccc(C(=O)C(OC(=O)c2ccccc2Cl)c2ccccc2)cc1 (configuration not stated)	-0.172
CN(CC(=O)NCCN1CCN(c2ccccc2)CC1)S(=O)(=O)c1ccc2c(c1)CCC(=O)N2	0.291
C=CCNC(=O)c1cc(Cl)ccc1Cl	0.018
CCOCc1nnc(NC(=O)c2cccs2)s1	0.125
S=C(Nc1ccccc1Oc1ccccc1)Nc1cccc(Cl)c1Cl	4.09 (active)
O=C(Cn1c(=O)n(-c2ccccc2)c(=O)c2sccc21)N1CCCC1	-0.24
CCc1sc(C(=O)Nc2ccc(F)cc2C)cc1C	-0.0957
COc1ccc(C2C(C(=O)Nc3cccc(C)n3)c3ccccc3C(=O)N2C)cc1OC (configuration not stated)	-0.119
O=C(Nc1cc(Cl)ccc1Oc1ccccc1)c1ccccc1F	3.37 (active)
O=C(COc1ccccc1)NC1=NCCS1	-0.0489
C/C=C/c1ccc(OCCCNC2CCCC2)c(OC)c1	1.24
CC(=O)/C(=N/Nc1ccccc1)Sc1nnc(C(O)c2ccccc2)n1-c1ccccc1 (configuration not stated)	-0.33
O=C(NCCCN1CCN(c2ccccc2)CC1)Nc1ccccc1C(F)(F)F	-0.506
O=C(N/N=C\c1cn[nH]c1-c1ccccc1)c1cccnc1	0.0508
COc1ccc(/C=N/OCC(=O)N(Cc2ccc(OC)cc2)c2ccccc2C(=O)O)cc1	-0.615
O=C1CC(c2ccncc2)c2cc3c(cc2N1)OCO3 (configuration not stated)	0.106
O=C(Nc1ccc2c(c1)oc1ccccc12)c1ccc2c(c1)OCO2	0.81
Cc1ccc(N2C(=O)C(Cl)=C(N3CCOCC3)C2=O)cc1Cl	-0.0801
CCOC(=O)C(NC(=O)c1ccccc1)(OCc1ccc(F)cc1)C(F)(F)F (configuration not stated)	0.14
COC(=O)c1ccccc1NC(=O)c1cc(-c2ccc(O)cc2)on1	-0.322
COc1ccc(C2C(C(N)=O)=C(C)Nc3nc(-c4cccc(Cl)c4)nn32)cc1OC (configuration not stated)	4.01 (active)
O=C(Nc1ccccc1Sc1ccccc1)C1CCCO1 (configuration not stated)	-0.775

Compound	z-score
COc1ccc2[nH]c(C)c(CCN3C(=O)C4C5C=CC(C5)C4C3=O)c2c1 (configuration not stated)	-0.454
c1ccc(-c2oc3ncnc(NCCN4CCOCC4)c3c2-c2ccccc2)cc1	-0.115
O=C(O)CCCN1C(=O)/C(=C/c2ccc(-c3nc4ccccc4s3)o2)SC1=S	0.773
COc1cccc(OCC(=O)NNC(=O)c2ccc(-c3ccccc3)cc2)c1	0.902
CC1CC(C)CN(C(=S)Nc2ccc(OC(F)F)cc2)C1 (configuration not stated)	-0.115
C=C(C)CNC(=S)Nc1sc2c(c1C(=O)OCC)CC(C)(C)OC2	0.296
Cn1nnnc1SCc1nnc(-c2ccc(Cl)cc2)o1	2.68
CCCCn1c(Nc2ccccc2)nc2ccccc21	0.15
CC1CCCCN1C(=O)CSc1nnc(-c2cccnc2)n1C1CCCCC1 (configuration not stated)	0.109
CN(Cc1nc(-c2ccncc2)no1)S(=O)(=O)c1ccccc1	0.00952
CC(=O)C(Sc1ccc2nnc(-c3ccc(C)cc3)n2n1)C(C)=O	1.78
c1ccc(COc2ccc(OCCCN3CCCC3)cc2)cc1	0.306
S=c1[nH]nc(-c2ccccn2)n1/N=C/c1ccccc1	-0.194
CCOC(=O)c1cnc2c(C)c(Cl)ccc2c1Nc1ccc(S(=O)(=O)Nc2ncccn2)cc1	9.28 (active)
CCOC(=O)Nc1cc(C)ccc1OC	0.0736
Cc1ccc(C)c(NC(=S)N=Nc2c(O)n(C)c3ccc(S(=O)(=O)N4CCOCC4)cc23)c1	4.13 (active)
COc1ccccc1NC(=S)N/N=C/c1cccc(C)c1	0.651
CSC(=O)NC12CC3CC(CC(C)(C3)C1)C2	8.08 (active)
COc1cc2c(cc1NC(=O)Nc1ccccc1)oc1ccccc12	-0.0976
COc1ccc(OCc2nc3ccc(S(=O)(=O)Nc4ccccc4Cl)cc3[nH]2)cc1	-0.822
N#CC1(Cc2ccccc2)c2ccccc2C=CN1C(=O)c1ccccc1 (configuration not stated)	-0.211
CN1/C(=C\C(=S)NC(=O)c2ccccc2Cl)C(C)(C)c2ccccc21	0.0507

— PubChem BioAssay AID488969 (Vanderbilt High Throughput Screening Facility, 2010)
